Measured values as given in ChEMBL document CHEMBL3988442, “University of Dundee, Small-Polar-MMV Screening Library” (2021).

Target: AMP-activated protein kinase, AMPK (Homo sapiens) (UniProt P54646+O43741+P54619+Q9UGJ0+Q9Y478+Q13131+Q9UGI9)
Assay: AMP-dependent Kinase enzyme assay. An in vitro enzyme assay that detects ADP turnover that is directly proportional to AMPK activity. This uses naive AMPK that is activated during the assay with MK-8722
Format: functional
Design: scale not given: direction of the effect not stated beside the values
Details: 30 µM

Compound | Percent Effect [%]
COCC1CCN(C(C(=O)O)c2c(F)cccc2OC(C)C)CC1 (stereo not given) | 5.46
CCc1nc(CNc2cc(C)nc(-c3cccnc3)n2)cs1 | -0.151
CC1CCCCN1C(=O)Cn1cnc(C#N)n1 (stereo not given) | -5.33
COc1ccccc1C1CCN(C(=O)CN2C(=O)OC(C)(C)C2=O)CC1 | -11.8
CS(=O)(=O)c1ccccc1NC(=O)N[C@@H]1c2ccccc2C[C@@H]1O | 6.87
CCOc1ccccc1-n1c(C2CCC2)n[nH]c1=O | 13.5
Cn1cc(CNCCNc2ncc(Cl)cc2Cl)cn1 | -10.3
Cn1ncc2c1CCCC2NCc1cccnc1 (stereo not given) | 5.94
O=C(NCc1nncn1C1CC1)c1ccccc1OCC1CC1 | 1.41
CNc1ccc(C2CN(c3cc(C)nc(N)n3)CCO2)nc1 (stereo not given) | 17.3
COCCN1C(=O)[C@H]2CC[C@@H]1CN(S(=O)(=O)c1ccc(OC)cc1)C2 | 13.1
O=C1NCCN(C(=O)CN2CCOC2=O)C1c1cccc(F)c1 (stereo not given) | -8.21
Fc1ccc(C2(CNCCc3cccs3)CCOC2)cc1 (stereo not given) | -3.1
COc1ccccc1N1CCCC(NC(=O)Nc2cccnc2)C1 (stereo not given) | -1.53
CCOCCC(=O)NCC1CCCO1 (stereo not given) | 0.034
N#Cc1cccc(N2CCC(CO)(CCCc3ccccc3)CC2)n1 | 6.03
Cc1nsc(C(=O)NCCc2cccs2)n1 | 1.77
O=C(Nc1cccc(N2CCOCC2)c1)N[C@H](CO)c1ccccc1 | 6.04
Cn1ccc(C(=O)N2CCCC2c2cc[nH]n2)n1 (stereo not given) | 4.63
Cc1ccc(C(=O)NC2CCN(C)CC2)cc1N(C)S(C)(=O)=O | -1.82
